High-throughput results (PubChem)
KCNK3 inh = human KCNK3 channel inhibitors, primary screen, CHO cells, FluxOR thallium flux, B-score | Potassium channel subfamily K member 3 (Homo sapiens), O14649 | FluxOR fluorescence; hits give low values | B-score at 10 µM | 340,000 compounds, 0.84% hits | AID 602410, 2012;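 active = B-score under library mean minus 4 SD, starting fluorescence ratio at most library mean plus 5 SD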;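 also: more negative B-score means stronger inhibition of thallium flux through KCNK3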
ANO1 activ = TMEM16A chloride channel activators or potentiators, primary screen, cell-based, HTS. B-score at 10 µM. 340,000 compounds, 0.3% hits. HEK293 TMEM16A/YFP-H148Q/I152L, iodide quench fluorescence; hits give low values. Anoctamin-1 (Mus musculus), Q8BHY3;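 active = fluorescence-ratio B-score plate-corrected deviation score at least 3 library SD below zero, with starting fluorescence score within 5 deviations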;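 also: channel opened by trigger with iodide after compound preincubation; score built on the fluorescence ratio of max minus min over baseline; more negative score means more quench and so TMEM16A activation or potentiation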
Kir21 block = inhibitors of mouse Kir2.1 inward-rectifier potassium channel. HEK293-Kir2.1, FluxOR thallium flux fluorescence; hits give low values. Inward rectifier potassium channel 2 (Mus musculus), P35561. B-score at 10 µM. AID 1672, 2009. 310,000 compounds, 0.85% hits;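 active = fluorescence ratio B-score at or below minus 3 SD of library scores, with starting-brightness B-score within 2 SD, cut at about -4.2 in these data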;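 also: channel flux triggered by added potassium and thallium sulfate stimulus; B-score of peak minus minimum fluorescence over baseline after thallium stimulus; more negative B-score means stronger Kir2.1 block with less thallium influx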
TMEM16A inh = TMEM16A chloride channel inhibitors, primary screen, cell-based, HTS; HEK293 TMEM16A/YFP iodide influx fluorescence, ionomycin; AID 588511, 2011; normalized B-score (activity score, 25-100; higher = stronger inhibition) at 10 µM; Anoctamin-1 (Mus musculus), Q8BHY3; 310,000 compounds, 1.2% hits;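 active = ratio plate-corrected score three or more library SD toward inhibition, starting fluorescence score within five deviations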;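 also: score derived from kinetic fluorescence span divided by baseline fluorescence per well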
KCNK9 block = KCNK9 potassium channel inhibitors, primary screen, HEK293 cells, thallium flux. 310,000 compounds, 1.2% hits. FluxOR thallium flux fluorescence; hits give low values. Potassium channel subfamily K member 9 (Homo sapiens), Q9NPC2. AID 488922, 2010. B-score at 10 µM;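 active = ratio B-score over 3 SD below the library mean, with starting fluorescence within 5 SD of its mean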;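 also: negative B-score means less thallium flux so channel inhibition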
Target sequence (Q9NPC2 whole entry, looked up): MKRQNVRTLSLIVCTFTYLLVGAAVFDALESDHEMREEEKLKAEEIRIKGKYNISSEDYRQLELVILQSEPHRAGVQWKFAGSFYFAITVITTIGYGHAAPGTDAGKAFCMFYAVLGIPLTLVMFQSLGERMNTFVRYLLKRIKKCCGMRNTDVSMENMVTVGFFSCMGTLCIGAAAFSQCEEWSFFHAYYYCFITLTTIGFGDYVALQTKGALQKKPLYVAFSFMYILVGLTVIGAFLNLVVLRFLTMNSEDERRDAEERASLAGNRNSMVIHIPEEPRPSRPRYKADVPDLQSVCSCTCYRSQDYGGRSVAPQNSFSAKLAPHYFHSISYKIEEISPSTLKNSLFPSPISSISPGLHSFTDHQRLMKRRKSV
The depositor's hits bear a star. Sampled rows, rich in hits. Any-hit rate of the full collection: about 3.5%.

How did CC(=O)c1sccc1NC(=O)CC(C)(C)CC(=O)O do in these assays?
KCNK3 inh: inactive; ANO1 activ: inactive; Kir21 block: 1.38; TMEM16A inh: inactive; KCNK9 block: inactive

How did COc1cc(C(=O)Nc2ccc(S(=O)(=O)N3CCOCC3)cc2)c([N+](=O)[O-])cc1OC do in these assays?
KCNK3 inh: inactive; ANO1 activ: inactive; Kir21 block: 0.9; TMEM16A inh: inactive; KCNK9 block: inactive

Results for O=[N+]([O-])c1ccc(CN2CCOCCOCCN(Cc3ccc([N+](=O)[O-])cc3)CCOCC2)cc1 ?
KCNK3 inh: inactive; ANO1 activ: inactive; Kir21 block: -0.83; TMEM16A inh: inactive; KCNK9 block: -7.21*

How did COc1ccc([C@@H]2[C@@H]3C(=O)N(C(C)(C)C)C(=O)[C@@H]3[C@]3(C)C(=O)N(c4cccc(Br)c4)C(=O)N23)cc1 do in these assays?
KCNK3 inh: inactive; ANO1 activ: -10.8*; Kir21 block: -0.11; TMEM16A inh: inactive; KCNK9 block: inactive

Results for COc1ccc(C(=O)C2CCCN(Cc3ccc4nonc4c3)C2)c(OC)c1 (configuration not stated) ?
KCNK3 inh: inactive; ANO1 activ: inactive; Kir21 block: -5.19*; TMEM16A inh: inactive; KCNK9 block: inactive

What do the screens show for `O=[N+]([O-])c1cc(Cl)ccc1N1CCCC1`?
KCNK3 inh: inactive; ANO1 activ: inactive; Kir21 block: 1.73; TMEM16A inh: inactive; KCNK9 block: inactive

What do the screens show for `O=C(COc1cccc2ccccc12)N/N=C/c1ccccc1OCc1ccc(C(=O)O)cc1`?
KCNK3 inh: inactive; ANO1 activ: inactive; Kir21 block: 2.06; TMEM16A inh: 100*; KCNK9 block: inactive

How did CC1CCN(CCOc2ccc(OCc3ccccc3)cc2)CC1 do in these assays?
KCNK3 inh: inactive; ANO1 activ: inactive; Kir21 block: -7.09*; TMEM16A inh: inactive; KCNK9 block: inactive

What do the screens show for `Cc1ccc(C(C[N+](=O)[O-])c2c(C)[nH]n(-c3ccccc3)c2=O)cc1` (configuration not stated)?
KCNK3 inh: inactive; ANO1 activ: inactive; Kir21 block: -11.5*; TMEM16A inh: inactive; KCNK9 block: inactive

Results for COC(=O)c1cc(NC(=S)Nc2cc(Cl)cc(Cl)c2)cc(C(=O)OC)c1 ?
KCNK3 inh: inactive; ANO1 activ: inactive; Kir21 block: -0.15; TMEM16A inh: 100*; KCNK9 block: inactive

What do the screens show for `CCCc1cc(=O)n2[nH]c(-c3ccc(OC)cc3)nc2n1`?
KCNK3 inh: inactive; ANO1 activ: inactive; Kir21 block: -1.3; TMEM16A inh: inactive; KCNK9 block: -7.78*

Results for CNC(=O)c1sccc1SCc1ccc(Cl)cc1Cl ?
KCNK3 inh: inactive; ANO1 activ: inactive; Kir21 block: -5.22*; TMEM16A inh: inactive; KCNK9 block: inactive

Results for Cc1ccc(OC/C(O)=C(\C#N)c2nc3ccccc3s2)cc1 ?
KCNK3 inh: inactive; ANO1 activ: inactive; Kir21 block: 0; TMEM16A inh: 100*; KCNK9 block: inactive

How did COc1ccc(CNC(=O)COC(=O)/C=C/c2cccc(Br)c2)cc1OC do in these assays?
KCNK3 inh: inactive; ANO1 activ: inactive; Kir21 block: 0.1; TMEM16A inh: inactive; KCNK9 block: inactive

What do the screens show for `CCOC(=O)C1(CCc2ccccc2)CCN(Cc2ccc(O)cc2)CC1`?
KCNK3 inh: inactive; ANO1 activ: inactive; Kir21 block: -4.46*; TMEM16A inh: inactive; KCNK9 block: inactive

Results for C=CCN1C(=O)S/C(=C/c2ccc(Sc3nc4ccccc4[nH]3)o2)C1=O ?
KCNK3 inh: inactive; ANO1 activ: inactive; Kir21 block: 0.04; TMEM16A inh: 100*; KCNK9 block: inactive

What do the screens show for `Cc1ccc(Cl)cc1NC(=O)CSc1sc2c(O)cc(=O)[nH]c2c1C#N`?
KCNK3 inh: inactive; ANO1 activ: -4.86*; Kir21 block: 0.99; TMEM16A inh: inactive; KCNK9 block: inactive

What do the screens show for `Cc1ccc(NC(=O)c2sccc2-n2cccc2)c(C)c1`?
KCNK3 inh: inactive; ANO1 activ: inactive; Kir21 block: -0.16; TMEM16A inh: inactive; KCNK9 block: -8.09*

Results for Cc1ccc2c(c1)Sc1ccccc1CC2=O ?
KCNK3 inh: inactive; ANO1 activ: inactive; Kir21 block: -0.06; TMEM16A inh: inactive; KCNK9 block: inactive

How did O=C(COC(=O)c1ccccn1)Nc1ccc(S(=O)(=O)N2CCOCC2)cc1 do in these assays?
KCNK3 inh: inactive; ANO1 activ: inactive; Kir21 block: 1.83; TMEM16A inh: 25*; KCNK9 block: inactive

What do the screens show for `COc1cc2c(cc1OC)C(C)N(C(=O)CCc1c[nH]c3ccccc13)CC2` (configuration not stated)?
KCNK3 inh: inactive; ANO1 activ: inactive; Kir21 block: -1.42; TMEM16A inh: inactive; KCNK9 block: inactive

What do the screens show for `COc1cc(-c2csc(CCn3nc(C)cc3C)n2)cc(OC)c1OC`?
KCNK3 inh: inactive; ANO1 activ: inactive; Kir21 block: 1.53; TMEM16A inh: inactive; KCNK9 block: -6.75*

How did CN(Cc1ccco1)S(=O)(=O)c1csc(C(N)=O)c1 do in these assays?
KCNK3 inh: inactive; ANO1 activ: inactive; Kir21 block: 0.03; TMEM16A inh: inactive; KCNK9 block: inactive

How did COc1ccc(-c2[nH]c(-c3ccc(C(=O)O)cc3)nc2-c2ccccc2)cc1 do in these assays?
KCNK3 inh: inactive; ANO1 activ: inactive; Kir21 block: -0.09; TMEM16A inh: inactive; KCNK9 block: inactive

How did CS(=O)(=O)N1CCN(c2ccccc2NC(=O)Cc2ccccc2)CC1 do in these assays?
KCNK3 inh: inactive; ANO1 activ: inactive; Kir21 block: 0.05; TMEM16A inh: inactive; KCNK9 block: inactive

What do the screens show for `NS(=O)(=O)c1ccc(N2CCCC2=O)c([N+](=O)[O-])c1`?
KCNK3 inh: inactive; ANO1 activ: -4.87*; Kir21 block: -0.63; TMEM16A inh: inactive; KCNK9 block: inactive

What do the screens show for `CC(=O)N1CCc2cc(Br)cc(S(=O)(=O)NCCCN(C)Cc3ccccc3)c21`?
KCNK3 inh: inactive; ANO1 activ: inactive; Kir21 block: -4.35; TMEM16A inh: inactive; KCNK9 block: inactive

What do the screens show for `CCNc1c([N+](=O)[O-])ncn1C`?
KCNK3 inh: inactive; ANO1 activ: inactive; Kir21 block: 0.54; TMEM16A inh: inactive; KCNK9 block: inactive

What do the screens show for `CN(C)c1ccc(C(CNC(=O)c2ccc(-c3ccccc3)cc2)N2CCOCC2)cc1` (configuration not stated)?
KCNK3 inh: inactive; ANO1 activ: inactive; Kir21 block: -0.72; TMEM16A inh: inactive; KCNK9 block: inactive

What do the screens show for `O=C(OCCCOC(=O)c1ccc(O)cc1)c1ccc(O)cc1`?
KCNK3 inh: inactive; ANO1 activ: inactive; Kir21 block: -4.94*; TMEM16A inh: inactive; KCNK9 block: inactive

What do the screens show for `CCN(CC)C(=O)Cn1cc(C(=O)C(=O)N(C)C2CCN(C)CC2)c2ccccc21`?
KCNK3 inh: inactive; ANO1 activ: inactive; Kir21 block: 0.9; TMEM16A inh: inactive; KCNK9 block: inactive
